system: TEC; conditions: concentration: 1 μM, replicates: in singlicate; n = 1
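Also: KINOMEscan kinase panel screen.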

Compared with `CC(C)c1ccc(O)cc1Nc1ccnc2ccc(C(F)(F)F)cc12` [GW482059], `Cc1ccc(NC(=O)Nc2ccc(Cl)c(C(F)(F)F)c2)cc1-c1ccc(C(=O)Nc2ccncc2)cc1` [GSK1398470] is higher in “%Inh” value: 0% for the first, 8% for the second.

Compared with `O=C(Nc1n[nH]c2nc(-c3cccs3)c(Br)cc12)C1CC1` [SB-735297], `O=C(Nc1n[nH]c2nc(-c3ccco3)c(Br)cc12)C1CCN(Cc2ccccc2)C1.O=C(O)[C@H](O)[C@@H](O)C(=O)O` (centres unmarked) [SB-742034] is higher in “%Inh” value: 0% for the first, 8% for the second.

First: Cc1cnc(N)c(/C=C/c2cncc(C(=O)NCCc3ccc(Cl)cc3Cl)c2)c1.Cl [GSK190937]
Second: Cc1ccc(NC(=O)Nc2ccc(Cl)cc2)cc1-c1ccc(C(=O)Nc2ccncc2)cc1 [GSK1398472]
The “%Inh” value of the first is higher: 18% for the first, 0% for the second.

Compared with `c1ccc(-c2ccnc3[nH]ccc23)cc1` [SB-693578], `CCn1c(-c2ccccc2)nc2cnccc21` [SB-733416] is lower in “%Inh” value: 5% for the first, 0% for the second.

Going from `CCCCc1nn2ncccc2c1-c1ccnc(NC2CC2)n1` [GW684374] to `Cc1cccc2c(-c3ccncn3)c(-c3ccc(F)cc3)nn12` [GW515532], the “%Inh” value falls from 3% to 0%.

First: CC(=O)c1cccc(NC(=O)NC2CCN(c3ccnc(Nc4ccc(F)cc4)n3)C2)c1 (centres unmarked) [GSK1379710]
Second: COc1cccc(CNC(=O)NC2CCN(c3ccnc(Nc4ccc(F)cc4)n3)C2)c1 (centres unmarked) [GSK1379723]
The “%Inh” value of the first is lower: 4% for the first, 7% for the second.

Compared with `COc1ccc(Nc2nccc(N3CCC(NC(=O)C(C)c4ccc(Cl)cc4)C3)n2)cc1` (centres unmarked) [GSK1379735], `COC(=O)C(Cc1ccccc1)NC(=O)NC1CCN(c2ccnc(Nc3ccc(F)cc3)n2)C1` (centres unmarked) [GSK1379714] is lower in “%Inh” value: 14% for the first, 0% for the second.

Compared with `CS(=O)(=O)CCNCc1nc(-c2ccc3ncnc(Nc4ccc5c(cnn5Cc5ccccc5)c4)c3c2)cs1.Cl.Cl` [GW569716], `Cc1ccc(-c2nc(Nc3ccncc3)c3ccccc3n2)s1` [GSK189015] is higher in “%Inh” value: 0% for the first, 8% for the second.

First: COc1ccc(Nc2nccc(NCCNC(=O)Nc3cc(C)ccc3C)n2)cc1 [GSK1379899]
Second: COc1cccc(NC(=O)Nc2ccc(C)c(-c3ccc(C(=O)Nc4ccncc4)cc3)c2)c1 [GSK1398474]
The “%Inh” value of the first is higher: 16% for the first, 5% for the second.

`CC(=O)c1c(C)c2cnc(Nc3ccn(C)n3)nc2n(C2CCCC2)c1=O` and `COc1nccc(-c2c(-c3ccc(F)cc3)ncn2CCCN2CCOCC2)n1` [SB-282852] are the same in “%Inh” value: 0% for the first, 0% for the second.

Going from `O=C1NC(=O)C(c2ccc(Cl)cc2)=C1Nc1ccc(O)cc1` [SB-340867] to `COc1cccc(C2=C(Nc3cc(Cl)c(O)c(Cl)c3)C(=O)NC2=O)c1` [SB-390767], the “%Inh” value rises from 0% to 1%.

In the case of `COc1ccc(CSc2nnc(-c3ccc4c(c3)CCO4)o2)cc1`, the “%Inh” value is reported as 0%.

system: TESK1; conditions: concentration: 1 μM, replicates: in singlicate; n = 1

First: O=C(Nc1n[nH]c2cc(-c3ccsc3)ccc12)C1CC1 [SB-732932]
Second: O=C(Nc1n[nH]c2nc(-c3cccs3)c(Br)cc12)C1CC1 [SB-735297]
The “%Inh” value of the first is lower: 9% for the first, 19% for the second.

`CC[C@@H]1CO[C@H](C(=O)Nc2ccccc2)CN1c1cc(-c2ccc3c(N)n[nH]c3c2)nc(NC)n1` [GSK2376236] and `CNc1cc(-c2ccc3c(N)n[nH]c3c2)nc(N)n1` [GSK2224810] are the same in “%Inh” value: 0% for the first, 0% for the second.

First: COC(=O)C(NC(=O)NC1CCN(c2ccnc(Nc3ccc(F)cc3)n2)C1)c1ccccc1 (centres unmarked) [GSK1379712]
Second: COC(=O)C(Cc1ccccc1)NC(=O)NC1CCN(c2ccnc(Nc3ccc(F)cc3)n2)C1 (centres unmarked) [GSK1379714]
The “%Inh” value of the first is lower: 0% for the first, 16% for the second.

First: Cc1ccccc1Cn1ccn2c(=O)cc(N3CCOCC3)nc12 [GSK2269905]
Second: Cc1c(Cn2c3ccccc3n3c(=O)cc(N4CCOCC4)nc23)cccc1C(F)(F)F [GSK2306394]
The “%Inh” value of the first is higher: 15% for the first, 0% for the second.

First: Fc1ccc(-c2nn3cccc(F)c3c2-c2ccncc2)cc1 [GW475620]
Second: Cc1cccc2c(-c3ccncn3)c(-c3ccc(F)cc3)nn12 [GW515532]
The “%Inh” value of the first is lower: 4% for the first, 17% for the second.

Going from `COc1ccc(Nc2nccc(-c3ccc(NC(=O)c4cc5cc(F)ccc5[nH]4)cc3)n2)cc1` [GSK1229496] to `COc1cccc(NC(=O)Nc2ccc(C)c(-c3ccc(C(=O)Nc4ccncc4)cc3)c2)c1` [GSK1398474], the “%Inh” value rises from 7% to 19%.

Going from `COc1ccc(Nc2nccc(N3CCC(NC(=O)c4cc5ccccc5s4)C3)n2)cc1` (centres unmarked) [GSK1379738] to `COc1ccc(Nc2nccc(N3CCC(NC(=O)C(C)c4ccc(Cl)cc4)C3)n2)cc1` (centres unmarked) [GSK1379735], the “%Inh” value falls from 30% to 3%.

First: COc1ccc(-c2coc3ccc(-c4nnc(C)o4)cc23)cc1
Second: COc1ccc(CSc2nnc(-c3ccc4c(c3)CCO4)o2)cc1
The “%Inh” value of the first is higher: 8% for the first, 0% for the second.

First: CNCc1ccc2nc(NC(=O)c3ccc(C(C)(C)C)cc3)cn2c1
Second: COc1ccc(Nc2nccc(NCCNC(=O)Nc3cc(C)ccc3C)n2)cc1 [GSK1379899]
The “%Inh” value of the first is lower: 0% for the first, 7% for the second.

Going from `CS(=O)(=O)CCNCc1nc(-c2ccc3ncnc(Nc4ccc(OCc5ccccc5)c(Cl)c4)c3c2)cs1.Cl` [GW582764] to `CS(=O)(=O)CCNCc1nc(-c2ccc3ncnc(Nc4ccc5c(cnn5Cc5ccccc5)c4)c3c2)cs1.Cl.Cl` [GW569716], the “%Inh” value rises from 19% to 21%.

Going from `Cl.Cl.Cl.N#Cc1ccc(CCNc2nccc(-c3cccc(CN4CCNCC4)c3)n2)cc1` [GSK2137462] to `COc1cccc(CNC(=O)NC2CCN(c3ccnc(Nc4ccc(F)cc4)n3)C2)c1` (centres unmarked) [GSK1379723], the “%Inh” value rises from 11% to 100%.

Going from `CC(C)c1ccc(O)cc1Nc1ccnc2ccc(C(F)(F)F)cc12` [GW482059] to `Cc1ccc(NC(=O)Nc2ccc(Cl)c(C(F)(F)F)c2)cc1-c1ccc(C(=O)Nc2ccncc2)cc1` [GSK1398470], the “%Inh” value rises from 0% to 23%.

Going from `Cc1cnc(N)c(/C=C/c2cncc(C(=O)NCCc3ccc(Cl)cc3Cl)c2)c1.Cl` [GSK190937] to `Cc1ccc(NC(=O)Nc2ccc(Cl)cc2)cc1-c1ccc(C(=O)Nc2ccncc2)cc1` [GSK1398472], the “%Inh” value rises from 1% to 54%.

Going from `c1ccc(-c2ccnc3[nH]ccc23)cc1` [SB-693578] to `CCn1c(-c2ccccc2)nc2cnccc21` [SB-733416], the “%Inh” value falls from 43% to 9%.

Compared with `O=C(Nc1n[nH]c2nc(-c3ccco3)c(Br)cc12)C1CCN(Cc2ccccc2)C1.O=C(O)[C@H](O)[C@@H](O)C(=O)O` (centres unmarked) [SB-742034], `CC(=O)c1cccc(NC(=O)NC2CCN(c3ccnc(Nc4ccc(F)cc4)n3)C2)c1` (centres unmarked) [GSK1379710] is lower in “%Inh” value: 23% for the first, 20% for the second.

First: CCCCc1nn2ncccc2c1-c1ccnc(NC2CC2)n1 [GW684374]
Second: COc1nccc(-c2c(-c3ccc(F)cc3)ncn2CCCN2CCOCC2)n1 [SB-282852]
The “%Inh” value of the first is higher: 13% for the first, 8% for the second.

First: Cc1ccc(-c2nc(Nc3ccncc3)c3ccccc3n2)s1 [GSK189015]
Second: O=C1NC(=O)C(c2ccc(Cl)cc2)=C1Nc1ccc(O)cc1 [SB-340867]
The “%Inh” value of the first is higher: 61% for the first, 12% for the second.

Going from `CC(=O)c1c(C)c2cnc(Nc3ccn(C)n3)nc2n(C2CCCC2)c1=O` to `COc1cccc(C2=C(Nc3cc(Cl)c(O)c(Cl)c3)C(=O)NC2=O)c1` [SB-390767], the “%Inh” value falls from 4% to 0%.
